Data reported in PubChem BioAssay (NCI).
The panel holds about 79,000 compounds, 15% with a hit somewhere; the sample as a whole holds those more often. Unmarked numbers belong to inactive results. The source made the active and inactive calls. Rule as the data show it: active = growth inhibition above about 70%; inactive = the rest. Where a SMILES comes first, the peptide text is derived from it. The star is where a group is joined. Trt = c1ccc(C(c2ccccc2)(c2ccccc2)*)cc1; Cbz = O=C(OCc1ccccc1)*

Experiment: NCI Yeast Anticancer Drug Screen. Data for the bub3 strain (AID 167)
Details: S. cerevisiae bub3 mutant strain, at 50.0 µM (retest, dose inferred, filed as 5.0), hits give high values
Procedure, shortened: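 Steps: expose the mutant yeast strain to compound; grow alongside vehicle-treated cultures; measure growth; express inhibition against the vehicle cultures.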

Structure (SMILES) | growth inhibition
CC(=O)O[C@H]1CC[C@]2(C)C3=CC[C@]4(C)[C@@H](C(C)=O)CC[C@H]4[C@@]34C=C[C@]2(C1)C1C(=O)OC(=O)C14 (stereo not given in full) | 4%
Cc1cc(O)c2c(c1)C(=O)c1c(c(O)cc(O)c1-c1c(O)cc(O)c3c1C(=O)c1cc(C)cc(O)c1C3=O)C2=O | 69%
NC(=O)/C(=N\NC(=O)c1cc2ccccc2cc1O)C1C(=O)N(c2ccccc2)N=C1N (stereo not given) | 2%
CCNC(=S)NNC(=S)NNc1ccccc1 | 77% (active)
OCC(O)C(O)C(O)C(O)C(O)C(/C=N/Nc1ccccc1)=N/Nc1ccccc1 (stereo not given) | 95% (active)
O=C(CN(Cc1ccccc1)Cc1ccccc1)c1ccccc1 | 89% (active)
COC(=O)C1CCC(c2ccccc2)CC1C(=O)OC (stereo not given) | 31%
COc1ccc2c(c1)C(=O)C(Br)CC2 (stereo not given) | 99% (active)
O=C1c2ccccc2C(=O)c2sc(Nc3ccc(Cl)cc3)nc21 | 99% (active)
O=Nc1c(-c2cccc([N+](=O)[O-])c2)nc2cnccn12 | 99% (active)
CC/C(=N\NS(=O)(=O)c1ccc(C)cc1)c1cccc(OC)c1 | 86% (active)
NNC(=S)NN/C=C(\C=Nc1ccccc1)[N+](=O)[O-] | 64%
CC(C)(C)c1ccc(CN2CCN(C(c3ccccc3)c3ccc(Cl)cc3)CC2)cc1 (stereo not given) | 73% (active)
O=C1OCc2cccc3cccc1c23 | 69%
CC(C)CC(NC(=O)COc1c(Cl)cc(Cl)c(Cl)c1Cl)C(=O)O (stereo not given) | 10%
CC1CCN(CCC(=O)c2cccc(O)c2)CC1 | 39%
CCC(c1ccc(O)c(C2CCCCC2)c1)C(CC)c1ccc(OC(=O)c2ccccc2)c(C2CCCCC2)c1 (stereo not given) | -6%
CC(=O)c1csc2c1C(=O)c1scc(C(C)=O)c1C2=O | 47%
O=C1C2=Cc3ccccc3CCN2c2ccccc21 | 2%
Cc1cc(I)cc(I)c1O | 33%

Structure (SMILES) | growth inhibition
NCCCSc1ccc(Br)cc1 | -21%
O=C1OC2(Cc3ccccc31)c1ccccc1-c1ccccc12 | -7%
Cc1occc1C(=S)Nc1ccc(Cl)c(C(=O)OCC2CC2)c1 | 17%
c1cc(C2=NCCN2)ccc1Nc1ccc(-c2cc3ccc(C4=NCCN4)cc3[nH]2)cc1 | 99% (active)
Cc1ccc(C)c(NC(=O)CC2SC(=Nc3ccccc3Cl)NC2=O)c1 (stereo not given) | 85% (active)
Cc1ccccc1[P+](C)(c1ccccc1C)c1ccccc1C | 85% (active)
Oc1ccc(CNCc2ccccc2)c2cccnc12 | 99% (active)
COC(=O)c1ccc(OC)cc1 | 2%
OCC(CO)C1c2cccc3ccc4cccc1c4c23 | 42%
CCC(CCCN(CC)CCc1ccccc1)OC(=O)c1cc(OC)c(OC)c(OC)c1 (stereo not given) | 18%
O=[N+]([O-])c1ccc(-[n+]2ccc3ccccc3c2)c([N+](=O)[O-])c1 | 59%
CN(C)CCC1(C2=CCCC2)CC/C(=C\c2ccccc2Cl)C1=O (stereo not given) | 76% (active)
CCOC(=O)CCC(NC(=O)c1ccc(NC(OC)c2nc3cc(C(F)(F)F)ccc3nc2-c2ccccc2)cc1)C(=O)OCC (stereo not given) | 84% (active)
CCCCCCN(CCCCCC)CC(O)c1cc(-c2ccccc2)nc2c(O)cccc12 (stereo not given) | 92% (active)
O=C1C=CC(=O)N1C1c2ccccc2-c2ccccc21 | 100% (active)
CC(=O)c1ccc(OCc2ccccc2)cc1 | 3%
O=C(Oc1cccc2cccnc12)c1ccccc1 | 99% (active)
C=C(Cl)C(=NC(C)(C)C)Nc1ccccc1C | 60%
COC(=O)C(CSC(c1ccccc1)(c1ccccc1)c1ccccc1)NC(=O)C(CC(N)=O)NC(=O)OCc1ccccc1 (stereo not drawn) (Cbz-Asn-Cys(Trt)-OMe; configuration not given here) | 94% (active)
ClCc1nnc2n1-c1ccc(Cl)cc1SC2 | 92% (active)

Same assay, conditions: S. cerevisiae bub3 mutant strain, at 50.0 µM, hits give high values

Structure (SMILES) | growth inhibition
CC(=O)O[C@H]1CC[C@]2(C)C3=CC[C@]4(C)[C@@H](C(C)=O)CC[C@H]4[C@@]34C=C[C@]2(C1)C1C(=O)OC(=O)C14 (stereo not given in full) | 56.9%
Cc1cc(O)c2c(c1)C(=O)c1c(c(O)cc(O)c1-c1c(O)cc(O)c3c1C(=O)c1cc(C)cc(O)c1C3=O)C2=O | 63.7%
NC(=O)/C(=N\NC(=O)c1cc2ccccc2cc1O)C1C(=O)N(c2ccccc2)N=C1N (stereo not given) | 50.1%
CCNC(=S)NNC(=S)NNc1ccccc1 | 60.5%
OCC(O)C(O)C(O)C(O)C(O)C(/C=N/Nc1ccccc1)=N/Nc1ccccc1 (stereo not given) | 56%
O=C(CN(Cc1ccccc1)Cc1ccccc1)c1ccccc1 | 79.7% (active)
COC(=O)C1CCC(c2ccccc2)CC1C(=O)OC (stereo not given) | 71.2% (active)
COc1ccc2c(c1)C(=O)C(Br)CC2 (stereo not given) | 70%
O=C1c2ccccc2C(=O)c2sc(Nc3ccc(Cl)cc3)nc21 | 91.6% (active)
O=Nc1c(-c2cccc([N+](=O)[O-])c2)nc2cnccn12 | 99.7% (active)
CC/C(=N\NS(=O)(=O)c1ccc(C)cc1)c1cccc(OC)c1 | 36.6%
NNC(=S)NN/C=C(\C=Nc1ccccc1)[N+](=O)[O-] | 75.1% (active)
CC(C)(C)c1ccc(CN2CCN(C(c3ccccc3)c3ccc(Cl)cc3)CC2)cc1 (stereo not given) | -4.4%
O=C1OCc2cccc3cccc1c23 | 27.8%
CC(C)CC(NC(=O)COc1c(Cl)cc(Cl)c(Cl)c1Cl)C(=O)O (stereo not given) | 1%
CC1CCN(CCC(=O)c2cccc(O)c2)CC1 | 15.5%
CCC(c1ccc(O)c(C2CCCCC2)c1)C(CC)c1ccc(OC(=O)c2ccccc2)c(C2CCCCC2)c1 (stereo not given) | 1.15%
CC(=O)c1csc2c1C(=O)c1scc(C(C)=O)c1C2=O | 90.3% (active)
O=C1C2=Cc3ccccc3CCN2c2ccccc21 | 89.8% (active)
Cc1cc(I)cc(I)c1O | 67.3%

Structure (SMILES) | growth inhibition
NCCCSc1ccc(Br)cc1 | 8.3%
O=C1OC2(Cc3ccccc31)c1ccccc1-c1ccccc12 | 9.45%
Cc1occc1C(=S)Nc1ccc(Cl)c(C(=O)OCC2CC2)c1 | 80.2% (active)
c1cc(C2=NCCN2)ccc1Nc1ccc(-c2cc3ccc(C4=NCCN4)cc3[nH]2)cc1 | 99.3% (active)
Cc1ccc(C)c(NC(=O)CC2SC(=Nc3ccccc3Cl)NC2=O)c1 (stereo not given) | 75.9% (active)
Cc1ccccc1[P+](C)(c1ccccc1C)c1ccccc1C | 82.8% (active)
Oc1ccc(CNCc2ccccc2)c2cccnc12 | 98.1% (active)
COC(=O)c1ccc(OC)cc1 | 69.1%
OCC(CO)C1c2cccc3ccc4cccc1c4c23 | 53.5%
CCC(CCCN(CC)CCc1ccccc1)OC(=O)c1cc(OC)c(OC)c(OC)c1 (stereo not given) | 4%
O=[N+]([O-])c1ccc(-[n+]2ccc3ccccc3c2)c([N+](=O)[O-])c1 | 78% (active)
CN(C)CCC1(C2=CCCC2)CC/C(=C\c2ccccc2Cl)C1=O (stereo not given) | 36.5%
CCOC(=O)CCC(NC(=O)c1ccc(NC(OC)c2nc3cc(C(F)(F)F)ccc3nc2-c2ccccc2)cc1)C(=O)OCC (stereo not given) | 91.8% (active)
CCCCCCN(CCCCCC)CC(O)c1cc(-c2ccccc2)nc2c(O)cccc12 (stereo not given) | 40%
O=C1C=CC(=O)N1C1c2ccccc2-c2ccccc21 | 99.5% (active)
CC(=O)c1ccc(OCc2ccccc2)cc1 | 9.75%
O=C(Oc1cccc2cccnc12)c1ccccc1 | 98% (active)
C=C(Cl)C(=NC(C)(C)C)Nc1ccccc1C | 83.8% (active)
COC(=O)C(CSC(c1ccccc1)(c1ccccc1)c1ccccc1)NC(=O)C(CC(N)=O)NC(=O)OCc1ccccc1 (stereo not drawn) (Cbz-Asn-Cys(Trt)-OMe; configuration not given here) | 68.8%
ClCc1nnc2n1-c1ccc(Cl)cc1SC2 | 20.9%
